Target: Tyrosine-protein kinase HCK (Homo sapiens) (UniProt P08631)
Details: at 0.1 µM

Sequence of Tyrosine-protein kinase HCK (Homo sapiens) (P08631 2-526 limits assumed): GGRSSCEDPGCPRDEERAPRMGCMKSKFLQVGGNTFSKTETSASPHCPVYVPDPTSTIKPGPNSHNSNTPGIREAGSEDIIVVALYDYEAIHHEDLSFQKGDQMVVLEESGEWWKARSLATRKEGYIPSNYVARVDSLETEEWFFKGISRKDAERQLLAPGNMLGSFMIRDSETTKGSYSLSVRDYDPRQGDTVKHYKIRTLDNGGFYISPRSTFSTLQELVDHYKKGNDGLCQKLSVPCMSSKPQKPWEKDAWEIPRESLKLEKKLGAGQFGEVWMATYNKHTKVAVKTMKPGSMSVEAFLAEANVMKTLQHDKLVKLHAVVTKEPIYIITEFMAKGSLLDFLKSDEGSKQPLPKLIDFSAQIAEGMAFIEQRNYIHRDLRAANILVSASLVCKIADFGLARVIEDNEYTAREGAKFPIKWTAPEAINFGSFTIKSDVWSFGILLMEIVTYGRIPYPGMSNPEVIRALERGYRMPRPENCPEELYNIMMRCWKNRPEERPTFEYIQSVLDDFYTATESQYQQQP

Question: How did the inhibition turn out when Oc1cccc(-c2nc(-c3ccccc3)[nH]c2-c2ccncc2)c1 was run?
Answer: 13.7%

Question: How did the inhibition turn out when Cc1ccc2c(-c3ccnc(Nc4ccc5c(c4)OCCO5)n3)c(-c3ccc(C(F)(F)F)cc3)nn2n1 was run?
Answer: 1.01%

Question: How did the inhibition turn out when O=S(=O)(CCOCc1ccc(-c2ccc3ncnc(Nc4ccc(OCc5cccc(F)c5)c(Cl)c4)c3c2)o1)c1ccccc1 was run?
Answer: 3.81%

Question: Which inhibition does the source give for COc1cc2ncnc(Nc3ccc4c(cnn4Cc4ccccc4)c3)c2cc1OC here?
Answer: 11.4%

Question: Which inhibition does the source give for COC(=O)Nc1nc2cc(Oc3ccc(NC(=O)Nc4cccc(Br)c4)cc3)ccc2[nH]1 here?
Answer: 6.2%

Target: Tyrosine-protein kinase HCK (Homo sapiens) (UniProt P08631)
Details: at 1 µM

Question: For N#Cc1cccc(Nc2nccc(-c3cnn4ncccc34)n2)c1, which inhibition is on record?
Answer: 35.9%

Question: How did the inhibition turn out when Cc1cc(O)cc(C)c1/C=C/c1cncc(C(=O)N(C)C)c1 was run?
Answer: 10.8%

Question: How did the inhibition turn out when CN(C)CCCn1c(-c2nonc2N)nc2cnccc21 was run?
Answer: 6.49%

Question: Which inhibition does the source give for COc1cccc(-n2ncc3c(N/N=C/c4ccc(S(C)(=O)=O)cc4)ncnc32)c1 here?
Answer: 55.7%

Question: With COc1cc(Nc2nccc(-c3cnn4ncccc34)n2)cc(OC)c1 as the compound, how does the inhibition read?
Answer: 32.8%

Question: With NC(=O)c1cccc(Nc2nccc(Nc3cccc(F)c3)n2)c1 as the compound, how does the inhibition read?
Answer: 30.8%

Question: With NS(=O)(=O)c1ccc(Nc2cc(-c3cccc(O)c3)n[nH]2)cc1 as the compound, how does the inhibition read?
Answer: 11.7%

Question: Which inhibition does the source give for CC(C)c1ccc(Nc2nccc(-c3cnn4ncccc34)n2)cc1 here?
Answer: 8.83%

Question: O=C1Nc2ccccc2/C1=C/Nc1ccc2[nH]c(=O)[nH]c2c1 was tested. Which inhibition did it give?
Answer: 21.5%

Question: Which inhibition does the source give for CN1CCN(C(=O)c2ccc(NC(=O)Nc3ccc(N(C)c4ccnc(Nc5ccc(CS(C)(=O)=O)cc5)n4)cc3)cc2)CC1 here?
Answer: 22.7%

Question: With CCn1c(-c2nonc2N)nc2c(C#CC(C)(C)O)nc(OCCNC)cc21 as the compound, how does the inhibition read?
Answer: 8.69%

Question: With COc1cccc(-n2ncc3c(N/N=C/c4ccc(C)cc4)ncnc32)c1 as the compound, how does the inhibition read?
Answer: 16.2%

Question: For NS(=O)(=O)c1cccc(Nc2cc(-c3ccc(F)cc3)n[nH]2)c1, which inhibition is on record?
Answer: 7.76%

Question: With Cc1cc(Cl)cc2c1NC(=O)C2=NNc1ccc(S(N)(=O)=O)cc1 as the compound, how does the inhibition read?
Answer: 4.3%

Question: For CN(C)C(=O)O[C@@H]1CN[C@@H](C#Cc2cc3ncnc(Nc4ccc(OCc5cccc(F)c5)c(Cl)c4)c3s2)C1, which inhibition is on record?
Answer: 4.13%

Question: How did the inhibition turn out when CN(C)c1cc2c(Nc3ccc4c(cnn4Cc4ccccc4)c3)ncnc2cn1 was run?
Answer: 19.9%

Question: With CN(C)C(=O)O[C@H]1CN[C@H](C#Cc2cc3ncnc(Nc4ccc(OCc5cccc(F)c5)c(Cl)c4)c3s2)C1 as the compound, how does the inhibition read?
Answer: 10.5%

Question: How did the inhibition turn out when COc1ccc(-c2nn3ncccc3c2-c2ccnc(Nc3cccc(C(F)(F)F)c3)n2)cc1 was run?
Answer: 8.02%

Question: With COc1cc(/C=N/Nc2ncnc3c2cnn3C(C)C)ccc1O as the compound, how does the inhibition read?
Answer: 32.6%

Question: How did the inhibition turn out when Cc1ccc2c(-c3ccnc(Nc4cccc(C(F)(F)F)c4)n3)c(-c3ccccc3)nn2n1 was run?
Answer: 45.1%

Question: With Cc1cc(-c2ccccn2)cc(C)c1/C=C/c1cncc(-c2nn[nH]n2)c1 as the compound, how does the inhibition read?
Answer: 17.3%

Question: How did the inhibition turn out when c1ccc(Cc2nc3ccc(Nc4ncnc5ccccc45)cc3[nH]2)cc1 was run?
Answer: 11.5%

Question: Which inhibition does the source give for NS(=O)(=O)c1ccc(NC=C2C(=O)Nc3ccc4ncsc4c32)cc1 here?
Answer: 43.8%

Question: Which inhibition does the source give for Cc1ccc2c(c1)/C(=N/Nc1ccc(S(N)(=O)=O)cc1)C(=O)N2 here?
Answer: 6.19%

Question: How did the inhibition turn out when Nc1nccc(C#Cc2cncnc2Nc2ccc(OCc3cccc(F)c3)c(Cl)c2)n1 was run?
Answer: 10.2%

Question: For CCCN1CCCC(c2ccc(Nc3nc(Nc4cc(F)ccc4C(N)=O)c4cc[nH]c4n3)c(OC)c2)C1 (stereo not drawn), which inhibition is on record?
Answer: 11.9%

Question: How did the inhibition turn out when O=C1Nc2ccc(-c3cccnc3)cc2C1=Cc1cc(Br)c(O)c(Br)c1 was run?
Answer: 11.1%

Question: With ON=C1CCc2cc(-c3nc(C4CCNCC4)[nH]c3-c3ccncc3)ccc21 as the compound, how does the inhibition read?
Answer: 4.24%

Question: Oc1cccc(-c2nc(-c3ccccc3)[nH]c2-c2ccncc2)c1 was tested. Which inhibition did it give?
Answer: 51.2%

Question: Cc1ccc2c(-c3ccnc(Nc4ccc5c(c4)OCCO5)n3)c(-c3ccc(C(F)(F)F)cc3)nn2n1 was tested. Which inhibition did it give?
Answer: 2.01%

Question: How did the inhibition turn out when O=S(=O)(CCOCc1ccc(-c2ccc3ncnc(Nc4ccc(OCc5cccc(F)c5)c(Cl)c4)c3c2)o1)c1ccccc1 was run?
Answer: 6.35%

Question: Which inhibition does the source give for COc1cc2ncnc(Nc3ccc4c(cnn4Cc4ccccc4)c3)c2cc1OC here?
Answer: 48.5%

Question: Which inhibition does the source give for COC(=O)Nc1nc2cc(Oc3ccc(NC(=O)Nc4cccc(Br)c4)cc3)ccc2[nH]1 here?
Answer: 6.79%
